Where “and” joins values, the source holds several entries; their conditions need not be identical. Equal entries are not always repeated. Records with an inconclusive call do not appear. A call without a number means that no potency is given here. Some structures have more than one record in an assay (separate samples or runs), and their calls can disagree. Calls of active or inactive are those of the source. Unless noted, calls follow the shape of the dose curve; as a rule, active = well fitted curve in the direction sought with a large enough effect in the repeat runs; inconclusive = weak or mixed curves; inactive = no such curve, though single readings can be large; an effect the other way counts as inactive or inconclusive.
Potency is read from the fitted curve at half-maximal effect.

Estrogen receptor (Homo sapiens), sequence (P03372 whole entry, looked up): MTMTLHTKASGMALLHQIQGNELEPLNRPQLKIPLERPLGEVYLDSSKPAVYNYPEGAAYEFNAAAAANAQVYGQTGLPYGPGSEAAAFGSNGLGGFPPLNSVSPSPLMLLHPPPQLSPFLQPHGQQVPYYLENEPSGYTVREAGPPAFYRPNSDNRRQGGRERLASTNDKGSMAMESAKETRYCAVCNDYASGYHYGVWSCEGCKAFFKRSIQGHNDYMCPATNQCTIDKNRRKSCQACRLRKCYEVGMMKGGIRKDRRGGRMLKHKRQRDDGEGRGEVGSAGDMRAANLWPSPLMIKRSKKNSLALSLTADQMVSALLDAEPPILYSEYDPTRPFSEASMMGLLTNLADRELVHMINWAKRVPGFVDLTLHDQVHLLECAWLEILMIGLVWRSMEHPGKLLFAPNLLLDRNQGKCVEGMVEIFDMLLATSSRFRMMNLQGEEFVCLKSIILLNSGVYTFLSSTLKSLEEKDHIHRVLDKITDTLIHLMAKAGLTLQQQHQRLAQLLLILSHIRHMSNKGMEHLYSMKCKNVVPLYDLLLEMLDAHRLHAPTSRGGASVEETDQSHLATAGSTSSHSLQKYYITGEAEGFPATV

One assay concerns the target Estrogen receptor (Homo sapiens) (UniProt P03372). Briefly: qHTS assay to identify small molecule agonists of the estrogen receptor alpha (ER-alpha) signaling pathway using the BG1 cell line (AID 743079). Also: nearly all actives have a fitted effect of over 20% in size. Particulars: BG1Luc4E2 cells, ERE-luciferase agonist, 22 h; activation: at 70.3 µM (top of the series).
`CCCCCCCCCCOCC(O)CN` (stereo not drawn): the Potency result is “inactive”.
With `CN1CCN(C2Cc3ccccc3Sc3ccc(Cl)cc32)CC1` (stereo not drawn), the Potency result is “inactive”.
For `CCCCOc1ccc(C(=O)CCN2CCCCC2)cc1`, the Potency is 4.52 µM (active).
`CC(C)(C)CC(C)(C)c1ccccc1O`: the Potency is 1.38 µM (active).
The same measure, in the same setting: as for `C=C(c1ccc(C(=O)O)cc1)c1cc2c(cc1C)C(C)(C)CCC2(C)C`, the entry is “inactive”; as for `O[C@@H](c1cc(C(F)(F)F)nc2c(C(F)(F)F)cccc12)[C@H]1CCCCN1`, 2.37 µM (active).
Still for that read-out and setting: as for `COc1cccc(CCc2ccccc2OCC(CN(C)C)OC(=O)CCC(=O)O)c1` (stereo not drawn), the entry is “inactive”.
For `NC(=O)C(=O)N/N=C/c1ccc([N+](=O)[O-])o1`, the Potency result was “inactive”.
Take `COc1cc(C(=O)NS(=O)(=O)c2ccccc2C)ccc1Cc1cn(C)c2ccc(NC(=O)OC3CCCC3)cc12`: the Potency entry was “inactive”.

Test system in the next assay: not listed separately
Description: qHTS assay to identify small molecule antagonists of the estrogen receptor alpha (ER-alpha) signaling pathway using the BG1 cell line (AID 743080; calls by dose curve; also: nearly all actives have a fitted effect of over 25% in size). Conditions: BG1Luc4E2 ERE-luciferase antagonist mode, luminescence; activity change, negative = inhibition: at 70.3 µM (top of the series). In a few lines: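 Antagonist mode: compounds in DMSO were pinned onto BG1-Luc-4E2 cells alongside 17beta-estradiol agonist, incubated 21.5 h, and ERE-driven luciferase measured with ONE-Glo. Cytotoxicity was multiplexed using CellTiter-Fluor fluorescence.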
As for `CCCCCCCCCCOCC(O)CN` (stereo not drawn), the Potency result was “inactive”.
Turning to `CCOC(=O)C1=C(C)NC(C)=C(C(=O)OCC)C1c1ccccc1/C=C/C(=O)OC(C)(C)C`, the Potency was 33.5 µM (active).
In the case of `CN1CCN(C2Cc3ccccc3Sc3ccc(Cl)cc32)CC1` (stereo not drawn), the Potency result was “inactive”.
Still for that read-out and setting: as for `COc1cc(C=C2CCC/C(=C\c3ccc(O)c(OC)c3)C2=O)ccc1O`, the entry is “inactive”.
As to `CC=O`, the Potency was 1.61 µM (active).
As to `C=C(c1ccc(C(=O)O)cc1)c1cc2c(cc1C)C(C)(C)CCC2(C)C`, the Potency was 3.76 µM (active).
As to `O[C@@H](c1cc(C(F)(F)F)nc2c(C(F)(F)F)cccc12)[C@H]1CCCCN1`, the Potency result is “inactive”.
On the same count and under the same terms, for `COc1cccc(CCc2ccccc2OCC(CN(C)C)OC(=O)CCC(=O)O)c1` (stereo not drawn) the value was “inactive”; for `O=C1NCCN1CCN1CCC(c2cn(-c3ccc(F)cc3)c3ccc(Cl)cc23)CC1`, 29.8 µM (active); for `O=C(Nc1ccc(Cl)cc1)Nc1ccc(Cl)c(C(F)(F)F)c1`, 21.1 µM (active).
As for `CCN(CC)CCOc1ccc(C(O)(Cc2ccc(Cl)cc2)c2ccc(C)cc2)cc1` (stereo not drawn), the Potency result was “inactive”.
As to `CC(C(O)c1ccccc1)N(C)CCOC(c1ccccc1)c1ccccc1` (stereo not drawn), the Potency entry was “inactive”.
`CSc1ccc2c(c1)N(CCC1CCCCN1C)c1ccccc1S2` (stereo not drawn): the Potency entry was “inactive”.
On the same count and under the same terms, as for `COc1cc(C(=O)NS(=O)(=O)c2ccccc2C)ccc1Cc1cn(C)c2ccc(NC(=O)OC3CCCC3)cc12`, the entry is “inactive”.

Test system in another assay: not listed separately
Briefly: qHTS assay to identify small molecule antagonists of the estrogen receptor alpha (ER-alpha) signaling pathway using the BG1 cell line - cell viability counter screen (AID 743081).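 Also: compound given together with 17beta-estradiol as the ER stimulus; nearly all actives have a fitted effect of over 45% in size.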 Particulars: BG1Luc4E2 viability, CellTiter-Fluor, 22 h; series mostly up to 70.3 µM.
`CCCCCCCCCCOCC(O)CN` (stereo not drawn): the Potency result was “inactive”.
Regarding `CCN(CC)CCNc1ccc(CO)c2sc3ccccc3c(=O)c12`, the Potency was 13.3 µM (active).
With `CCOC(=O)C1=C(C)NC(C)=C(C(=O)OCC)C1c1ccccc1/C=C/C(=O)OC(C)(C)C`, the Potency result is “inactive”.
For the molecule `C=C[C@](C)(O)CC[C@@H]1[C@@]2(C)CCCC(C)(C)[C@@H]2CC[C@@]1(C)O`, the Potency result is “inactive”.
Turning to `CC(C)(c1cc(Br)c(O)c(Br)c1)c1cc(Br)c(O)c(Br)c1`, the Potency entry was “inactive”.
Same read-out and setting: as for `CN1CCN(C2Cc3ccccc3Sc3ccc(Cl)cc32)CC1` (stereo not drawn), the entry is “inactive”.
Regarding `CCCCCCCC/C=C\CCCCCCCC(=O)NCc1ccc(O)c(OC)c1`, the Potency entry was “inactive”.
With `CCCCOc1ccc(C(=O)CCN2CCCCC2)cc1`, the Potency result is “inactive”.
Regarding `CC=O`, the Potency was 32 µM (active).
Consider `C=C(c1ccc(C(=O)O)cc1)c1cc2c(cc1C)C(C)(C)CCC2(C)C`, for which the Potency entry was “inactive”.
In the case of `O[C@@H](c1cc(C(F)(F)F)nc2c(C(F)(F)F)cccc12)[C@H]1CCCCN1`, the Potency result was “inactive”.
The same measure, in the same setting: as for `CCN(CC)CCCN(c1ccccc1)C1Cc2ccccc2C1`, the figure is 29.8 µM (active); as for `COc1cccc(CCc2ccccc2OCC(CN(C)C)OC(=O)CCC(=O)O)c1` (stereo not drawn), “inactive”; as for `NC(=O)C(=O)N/N=C/c1ccc([N+](=O)[O-])o1`, “inactive”.
Same read-out and setting: as for `COCC(=O)O[C@]1(CCN(C)CCCc2nc3ccccc3[nH]2)CCc2cc(F)ccc2[C@@H]1C(C)C`, the figure is 26.6 µM (active); as for `CC(C)(C)c1cc(/C=C2\SC(=N)NC2=O)cc(C(C)(C)C)c1O`, “inactive”; as for `O=C1NCCN1CCN1CCC(c2cn(-c3ccc(F)cc3)c3ccc(Cl)cc23)CC1`, “inactive”.
Consider `O=C(Nc1ccc(Cl)cc1)Nc1ccc(Cl)c(C(F)(F)F)c1`, for which the Potency result is “inactive”.
Take `CCN(CC)CCOc1ccc(C(O)(Cc2ccc(Cl)cc2)c2ccc(C)cc2)cc1` (stereo not drawn): the Potency result is “inactive”.
Consider `c1cc(OCC2CO2)cc(OCC2CO2)c1` (stereo not drawn), for which the Potency result is “inactive”.
Consider `CCCCCCC(C)Nc1ccc(Nc2ccccc2)cc1` (stereo not drawn), for which the Potency entry was “inactive”.
With `Oc1ccc(-c2ccc(O)cc2)cc1`, the Potency entry is “inactive”.
Consider `CSc1ccc2c(c1)N(CCC1CCCCN1C)c1ccccc1S2` (stereo not drawn), for which the Potency entry is “inactive and 68.3 µM (active)”.
Consider `COc1cc(C(=O)NS(=O)(=O)c2ccccc2C)ccc1Cc1cn(C)c2ccc(NC(=O)OC3CCCC3)cc12`, for which the Potency entry is “inactive”.
Same read-out and setting: for `C=C1C(C)(C)[C@@]2(Cl)C(Cl)[C@]1(Cl)C(Cl)(Cl)C2(Cl)Cl` (stereo partly drawn) the value was “inactive”.

For the origin of these results see PubChem BioAssay (Tox21).
